Results from ChEMBL document CHEMBL1157539, “Thousands of chemical starting points for antimalarial lead identification” (Nature, 2010).

The compounds below were run on Plasmodium falciparum (assay: GSK_TCMDC: Inhibition of Plasmodium falciparum 3D7 in whole red blood cells, using parasite LDH activity as an index of growth. Test compounds present at 2uM).
Type: functional

SMILES	Inhibition
Br.COc1ccc(CCCON2C(=N)N=C(N)NC2(C)C)cc1	95%
COc1cccc(C(=O)Nc2sc3c(c2C(N)=O)CCCC3)c1OC	99%
CCOc1ccc(-c2nonc2NC(=O)c2ccc(F)cc2)cc1OCC	100%
Cc1cc(=NN=Cc2ccccc2Cl)c2cc(C(F)(F)F)ccc2[nH]1	100%

These compounds were tested on Plasmodium falciparum (assay: GSK_TCMDC: Inhibition of Plasmodium falciparum Dd2 in whole red blood cells, using parasite LDH activity as an index of growth. Test compounds present at 2uM).
Type: functional

SMILES	Inhibition
CCN(CCN(C)C)Cc1ccc(-c2ccc(NS(=O)(=O)c3cccc(Cl)c3)cc2)cc1.O=C(O)C(F)(F)F	40%
CCc1ccc(NC(=O)c2ccc(CN3CCCN(Cc4cccc(Cl)c4)CC3)cc2)cc1.O=C(O)C(F)(F)F	2%
C=CC[C@H](C[C@H](O)[C@H](Cc1ccccc1)NC(=O)c1ccc(-n2cccn2)cc1)C(=O)NC1CCCCC1	0%
COc1ccc2ncc(F)c([C@@H](O)CN3CCC(NCc4ccc5c(c4)NCCS5)CC3)c2n1.Cl	69%
Fc1ccc(Nc2ccnc3cc(-c4ccc(CNCCN5CCOCC5)o4)ccc23)c(Cl)c1	99%
Cc1nc(N)nc(N)c1C#CC1CCCC1	2%
COc1cccc2c(NCCNc3ccnc4c(OC)cccc34)ccnc12.Cl	86%
Cc1sc2nc(CSc3ccccc3)nc(N3CCN(CC(=O)NC4CC4)CC3)c2c1C	95%
CS(=O)(=O)O.c1ccc2c(CNCCCCCCNCc3c(OCC4CC4)ccc4ccccc34)c(OCC3CC3)ccc2c1	97%
COc1ccccc1-c1cccc(CNC2CCN(CC3Cn4c(=O)ccc5ccc(F)c3c54)CC2)c1.O=C(O)C(F)(F)F (centres undefined)	0%
Cc1ccc(C)c(Cn2ccc3nc(N)nc(N)c32)c1	3%
COc1cc(C(=O)NC2CCN(Cc3ccccc3)CC2)ccc1-c1cc2cc(Cl)c(Cl)cc2[nH]1.O=C(O)C(F)(F)F	100%
CS(=O)(=O)Nc1cccc(-c2cnc3[nH]cc(-c4ccc(CN)cc4)c3c2)c1	95%
Cc1cc(NC(=O)c2cccs2)ccc1OC1CCN(Cc2ccc(F)cc2)C1.O=C(O)C(F)(F)F (centres undefined)	92%
Br.CC(=O)CSC(C=Cc1ccc(N(C)C)cc1)=Nc1ccccc1	42%
O=C(O)C(F)(F)F.c1ccc(CNCCn2c(-c3ccc4c(c3)CCO4)nc3c(N4CCCC4)cccc32)cc1	85%
O=C(N[C@@H](Cc1ccccc1)C(=O)NCCN1CCOCC1)c1ccc(O)c(-c2ccc(Cl)c(Cl)c2)c1	31%
CCCSc1nc2c(c(=O)n1Cc1ccco1)C1(CCCCC1)Cc1ccccc1-2	95%
CCn1c(SCc2ccc(F)cc2)nc2sc3c(c2c1=O)CCN(C)C3	81%
Cc1ccc(C(=O)Nc2ccc(OC3CCN(CCC(C)C)C3)c(Cl)c2)cc1.O=C(O)C(F)(F)F (centres undefined)	38%

SMILES	Inhibition
CO/N=C(\C)c1ccc2c(c1)CCN(CCC1CCC(NC(=O)/C=C/c3ccc(F)cc3)CC1)CC2.Cl (centres undefined)	15%
Cc1ccccc1C1CCN(C2CCC(NC(=O)/C=C/c3ccc(C(F)(F)F)cc3)CC2)CC1 (centres undefined)	19%
CC(=O)c1ccc(NC(=O)CSc2nc(-c3ccccc3Cl)ns2)cc1	72%
CN(C)CCN(C)Cc1ccc(-c2cccc(NC(=O)c3cccc(C#N)c3)c2)cc1.O=C(O)C(F)(F)F	11%
COc1c(CN2CCOCC2)cccc1-c1cc2c(-c3ccc(C(=O)O)c(C(C)C)c3)ccnc2[nH]1.O=C(O)C(F)(F)F	90%
O=C(NC1CC1)c1cnc(N2CCC(Cc3ccccc3)CC2)c(Cl)c1.O=C(O)C(F)(F)F	96%
CN(C)CCNc1nccc(N2CCc3ncnc(Nc4ccc(OCc5cccc(F)c5)c(Cl)c4)c3C2)n1	97%
Cc1nc(-c2cccc(C(=O)NC3CCC(CCN4CCc5ccc(-c6cccnc6)cc5CC4)CC3)c2)no1.Cl (centres undefined)	4%
COc1ccc2ncc(F)c(CCN3C4CCC3CC(NCc3cc5c(cn3)OCS5)C4)c2n1.Cl (centres undefined)	48%
NCc1cccc(-c2ccccc2CNC2CCN(Cc3ccccc3)CC2)c1.O=C(O)C(F)(F)F	4%
Cc1ccc(CNC(=O)[C@H](CC(C)C)Nc2cc(C)nc(Nc3ccccc3)n2)cc1.O=C(O)C(F)(F)F	19%
COc1cccc2c(NN=Cc3ccccc3Cl)cc(C)nc12	100%
Cc1noc(C)c1-c1cccc(CNCc2ccc(-c3cccc(-c4nc5cc(C(F)(F)F)ccc5[nH]4)c3)cc2)c1.O=C(O)C(F)(F)F	97%
CCOc1ccc(C(=O)Nc2cc3c(c(C(F)(F)F)c2)CCNC3)cc1Cl.Cl	1%
CCCOc1cc(OCCC)cc(-c2ccc(C(=O)Nc3ccc4ccc(C)nc4c3)c(=O)[nH]2)c1	76%
COc1ccc(-c2csc3ncnc(Cl)c23)cc1	97%
Br.COc1ccc(CCCON2C(=N)N=C(N)NC2(C)C)cc1	94%
COc1cccc(C(=O)Nc2sc3c(c2C(N)=O)CCCC3)c1OC	8%
CCOc1ccc(-c2nonc2NC(=O)c2ccc(F)cc2)cc1OCC	99%
Cc1cc(=NN=Cc2ccccc2Cl)c2cc(C(F)(F)F)ccc2[nH]1	75%
